From PubChem BioAssay AID1159580 (chemical genetic matrix, 2015)
“And” between values parts separate entries of the source, which are not always exact repeats. Equal entries are not always repeated. The whole screen tested about 5,500 compounds, of which about 2,000 (36%) were called active. Inconclusive results (about 18%) are left out. Rule as the data show it: active = normalized growth mostly below about 0.91 (no sharp cut-off); inconclusive = no clear call, values can overlap the other calls; inactive = mostly above about 0.92. The list shows a part of the results.

Assay: chemical genetic growth profiling, strain panel (AID 1159580);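 also: tested at 20 µM; growth read once vehicle control cultures reached saturation at 30 °C; 1 = growth at the plate median or of vehicle wells; lower values mean less growth of the strain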
Conditions: S. cerevisiae deletion strains, growth OD

Measured: normalized growth

Cc1onc(-c2ccccc2Cl)c1C(=O)N[C@@H]1C(=O)N2[C@@H]1SC(C)(C)[C@@H]2C(=O)O
inactive: locus YAL013W, strain DEP1, active compounds read low 1.01 | locus YAL021C, strain ccr4, active compounds read low 1.06 | locus YAL026C, strain drs2, active compounds read low 1.02 | locus YAL030W, strain snc1, active compounds read low 1.02 | locus YBL061C, strain skt5, active compounds read low 1.02 | locus YBR009C, strain hhf1, active compounds read low 0.994 | locus YBR021W, strain FUR4, active compounds read low 1.02 | locus YBR023C, strain chs3, active compounds read low 1.03 | locus YBR171W, strain sec66, active compounds read low 1.03 | locus YBR229C, strain ROT2, active compounds read low 1.01 | locus YBR231C, strain swc5, active compounds read low 1.03 | locus YBR279W, strain paf1, active compounds read low 1 | locus YCL011C, strain gbp2, active compounds read low 1.02 | locus YCL016C, strain dcc1, active compounds read low 1.01 | locus YCL029C, strain bik1, active compounds read low 1.05 | locus YCL069W, strain vba3, active compounds read low 1.03 | locus YCR088W, strain abp1, active compounds read low 1.01 | locus YDL005C, strain med2, active compounds read low 1.02 | locus YDL035C, strain GPR1, active compounds read low 1 | locus YDL040C, strain nat1, active compounds read low 1.02 | locus YDL074C, strain BRE1, active compounds read low 1.03 | locus YDL101C, strain DUN1, active compounds read low 1.01 | locus YDL134C, strain PPH21, active compounds read low 1.01 | locus YDL185W, strain tfp1, active compounds read low 1.01 | locus YDL192W, strain arf1, active compounds read low 1.01 | locus YDR001C, strain nth1, active compounds read low 1.04 | locus YDR069C, strain doa4, active compounds read low 1.03 | locus YDR101C, strain arx1, active compounds read low 1.02 | locus YDR137W, strain rgp1, active compounds read low 0.971 | locus YDR150W, strain NUM1, active compounds read low 1 | locus YDR159W, strain sac3, active compounds read low 1 | locus YDR162C, strain NBP2, active compounds read low 1.02 | locus YDR195W, strain ref2 1.03 | locus YDR297W, strain sur2, active compounds read low 1.02 | locus YDR318W, strain mcm21, active compounds read low 1.03 | locus YDR334W, strain swr1, active compounds read low 1 | locus YDR335W, strain msn5, active compounds read low 1.01 | locus YDR388W, active compounds read low 1.02 | locus YDR392W, strain spt3, active compounds read low 0.998 | locus YDR502C, strain sam2, active compounds read low 1.02 | locus YEL003W, strain gim4, active compounds read low 1.02 | locus YEL037C, strain rad23, active compounds read low 1.02 | locus YEL061C, strain CIN8 (second series), active compounds read low 1.02 | locus YEL061C, strain CIN8, active compounds read low 1.01 | locus YER015W, strain faa2, active compounds read low 1.02 | locus YER016W, strain bim1, active compounds read low 0.994 | locus YER110C, active compounds read low 1.01 | locus YER111C, strain swi4, active compounds read low 1.03 | locus YER155C, strain BEM2 (second series), active compounds read low 1.06 | locus YER155C, strain BEM2, active compounds read low 1.01 | locus YER167W, strain BCK2, active compounds read low 1.01 | locus YFR010W, strain ubp6, active compounds read low 1.02 | locus YGL078C, strain dbp3, active compounds read low 1.02 | locus YGL086W, strain mad1, active compounds read low 1.01 | locus YGL167C, strain pmr1, active compounds read low 1.03 | locus YGL173C, strain kem1, active compounds read low 1.01 | locus YGL227W, strain vid30, active compounds read low 1.01 | locus YGL240W, strain doc1, active compounds read low 1.02 | locus YGL248W, strain PDE1, active compounds read low 1.02 | locus YGL253W, strain hxk2, active compounds read low 1.02 | locus YGR078C, strain PAC10, active compounds read low 1.01 | locus YGR135W, strain pre9, active compounds read low 1.03 | locus YGR229C, strain SMI1, active compounds read low 1.02 | locus YGR252W, strain gcn5, active compounds read low 1.05 | locus YHR013C, strain ard1, active compounds read low 1.04 | locus YHR027C, strain rpn1, active compounds read low 1.02 | locus YHR030C, strain SLT2, active compounds read low 1.01 and 1 | locus YHR079C, strain IRE1 (second series), active compounds read low 1.02 | locus YHR079C, strain IRE1, active compounds read low 1 | locus YHR094C, strain hxt1, active compounds read low 1.02 | locus YHR129C, strain ARP1, active compounds read low 1.01 | locus YHR142W, strain chs7, active compounds read low 1.02 | locus YHR200W, strain rpn10, active compounds read low 1.03 | locus YIL066C, strain RNR3, active compounds read low 1.01 | locus YIL073C, strain SPO22, active compounds read low 1.06 | locus YIL125W, strain kgd1, active compounds read low 1.03 | locus YIR030C, strain dcg1, active compounds read low 1.02 | locus YJL092W, strain hpr5, active compounds read low 1.03 | locus YJL095W, strain BCK1 (second series), active compounds read low 1.02 | locus YJL095W, strain BCK1, active compounds read low 1.02 and 0.998 | locus YJL115W, strain asf1, active compounds read low 1.01 | locus YJL129C, strain trk1, active compounds read low 1.05 | locus YJL134W, strain LCB3, active compounds read low 1 | locus YJL154C, strain vps35, active compounds read low 1.03 | locus YJL164C, strain tpk1, active compounds read low 1.01 | locus YJL166W, strain qcr8, active compounds read low 1.03 | locus YJL168C, strain set2, active compounds read low 1.02 | locus YJL187C, strain SWE1 (second series), active compounds read low 1.02 | locus YJL187C, strain SWE1, active compounds read low 1.01 | locus YJR043C, strain POL32, active compounds read low 0.995
